Here are results for 33 targets from the supplement of paper PMC10849652.

The full data set covers some 7,900 targets. This sample favours those with a hit. About 0.6% of all pairs of compound and target were hits. A number with no mark means an inactive call.

UniProt P01130, sequence (P01130 whole entry, looked up): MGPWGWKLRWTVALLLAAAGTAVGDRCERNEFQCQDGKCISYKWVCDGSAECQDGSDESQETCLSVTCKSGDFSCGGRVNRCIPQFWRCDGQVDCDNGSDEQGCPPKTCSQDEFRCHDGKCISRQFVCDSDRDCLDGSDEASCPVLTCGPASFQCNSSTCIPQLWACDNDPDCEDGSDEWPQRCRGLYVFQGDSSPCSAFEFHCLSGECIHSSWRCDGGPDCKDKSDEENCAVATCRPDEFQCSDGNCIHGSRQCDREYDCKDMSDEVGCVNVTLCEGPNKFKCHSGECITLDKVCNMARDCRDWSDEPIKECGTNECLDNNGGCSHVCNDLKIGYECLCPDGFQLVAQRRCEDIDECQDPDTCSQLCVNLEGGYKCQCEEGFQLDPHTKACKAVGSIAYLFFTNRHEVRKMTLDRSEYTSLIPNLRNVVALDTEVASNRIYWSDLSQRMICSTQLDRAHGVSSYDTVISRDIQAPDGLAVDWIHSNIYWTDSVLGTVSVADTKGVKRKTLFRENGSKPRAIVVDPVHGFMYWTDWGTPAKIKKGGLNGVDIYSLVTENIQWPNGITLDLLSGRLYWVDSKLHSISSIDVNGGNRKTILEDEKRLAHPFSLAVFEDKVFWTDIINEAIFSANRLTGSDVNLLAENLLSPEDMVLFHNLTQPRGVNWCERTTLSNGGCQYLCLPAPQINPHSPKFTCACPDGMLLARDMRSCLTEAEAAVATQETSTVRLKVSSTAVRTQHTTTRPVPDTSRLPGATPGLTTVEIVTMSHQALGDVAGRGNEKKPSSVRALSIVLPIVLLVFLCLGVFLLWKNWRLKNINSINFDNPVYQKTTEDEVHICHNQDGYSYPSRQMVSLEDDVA
UniProt O95279, sequence (O95279 whole entry, looked up): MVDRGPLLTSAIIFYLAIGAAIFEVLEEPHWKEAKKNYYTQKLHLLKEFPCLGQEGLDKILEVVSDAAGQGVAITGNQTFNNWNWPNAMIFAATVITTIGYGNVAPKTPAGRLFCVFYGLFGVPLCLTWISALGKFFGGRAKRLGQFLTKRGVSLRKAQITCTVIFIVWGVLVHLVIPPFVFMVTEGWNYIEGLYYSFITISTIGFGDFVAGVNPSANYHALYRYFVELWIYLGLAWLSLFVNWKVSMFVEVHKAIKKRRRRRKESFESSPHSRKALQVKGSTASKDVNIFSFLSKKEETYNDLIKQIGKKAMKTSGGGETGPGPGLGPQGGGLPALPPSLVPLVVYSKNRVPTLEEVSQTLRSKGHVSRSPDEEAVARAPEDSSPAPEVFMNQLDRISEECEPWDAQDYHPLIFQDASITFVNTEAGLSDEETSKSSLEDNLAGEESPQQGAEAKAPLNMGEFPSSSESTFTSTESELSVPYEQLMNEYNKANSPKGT
UniProt Q16891, sequence (Q16891 whole entry, looked up): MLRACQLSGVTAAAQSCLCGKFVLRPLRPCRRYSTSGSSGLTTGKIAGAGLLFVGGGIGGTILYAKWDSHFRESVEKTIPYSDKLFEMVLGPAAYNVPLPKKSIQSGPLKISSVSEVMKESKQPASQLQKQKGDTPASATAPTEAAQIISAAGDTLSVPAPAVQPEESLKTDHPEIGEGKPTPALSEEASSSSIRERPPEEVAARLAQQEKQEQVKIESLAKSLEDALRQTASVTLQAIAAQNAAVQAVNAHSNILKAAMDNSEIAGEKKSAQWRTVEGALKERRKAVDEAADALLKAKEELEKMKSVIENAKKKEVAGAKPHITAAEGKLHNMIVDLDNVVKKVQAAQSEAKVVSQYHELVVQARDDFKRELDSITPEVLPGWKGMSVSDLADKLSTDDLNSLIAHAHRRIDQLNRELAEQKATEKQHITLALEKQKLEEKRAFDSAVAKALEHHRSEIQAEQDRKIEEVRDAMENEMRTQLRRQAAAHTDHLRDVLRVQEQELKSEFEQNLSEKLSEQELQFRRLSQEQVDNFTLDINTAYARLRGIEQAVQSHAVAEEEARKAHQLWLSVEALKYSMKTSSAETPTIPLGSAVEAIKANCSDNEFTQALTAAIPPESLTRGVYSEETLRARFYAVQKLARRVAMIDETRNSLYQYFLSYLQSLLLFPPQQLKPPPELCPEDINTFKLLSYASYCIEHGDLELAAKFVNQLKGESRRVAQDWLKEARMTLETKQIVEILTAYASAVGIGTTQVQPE
UniProt Q14693, sequence (Q14693 whole entry, looked up): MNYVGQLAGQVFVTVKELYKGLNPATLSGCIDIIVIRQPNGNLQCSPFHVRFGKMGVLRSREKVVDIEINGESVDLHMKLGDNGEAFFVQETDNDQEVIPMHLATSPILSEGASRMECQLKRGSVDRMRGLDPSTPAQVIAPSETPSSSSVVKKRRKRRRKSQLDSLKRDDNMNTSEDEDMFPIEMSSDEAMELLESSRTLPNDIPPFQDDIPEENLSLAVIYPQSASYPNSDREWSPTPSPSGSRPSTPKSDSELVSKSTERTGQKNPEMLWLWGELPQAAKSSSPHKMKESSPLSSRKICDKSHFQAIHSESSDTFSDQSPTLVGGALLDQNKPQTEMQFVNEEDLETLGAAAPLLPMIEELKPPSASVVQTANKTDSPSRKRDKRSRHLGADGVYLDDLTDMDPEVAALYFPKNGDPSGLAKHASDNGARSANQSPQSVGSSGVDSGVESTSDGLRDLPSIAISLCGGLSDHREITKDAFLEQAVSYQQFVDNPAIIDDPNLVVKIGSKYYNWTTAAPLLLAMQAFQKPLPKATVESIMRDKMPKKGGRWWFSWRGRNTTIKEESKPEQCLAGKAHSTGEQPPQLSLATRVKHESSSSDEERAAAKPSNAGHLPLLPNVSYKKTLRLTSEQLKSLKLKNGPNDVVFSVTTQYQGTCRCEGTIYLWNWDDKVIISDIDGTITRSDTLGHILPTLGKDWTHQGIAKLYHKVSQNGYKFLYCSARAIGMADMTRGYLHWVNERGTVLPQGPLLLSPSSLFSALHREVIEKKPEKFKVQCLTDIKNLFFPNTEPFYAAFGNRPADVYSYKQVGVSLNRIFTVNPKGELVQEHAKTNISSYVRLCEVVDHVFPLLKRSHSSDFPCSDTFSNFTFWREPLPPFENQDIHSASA
UniProt Q08334, sequence (Q08334 whole entry, looked up): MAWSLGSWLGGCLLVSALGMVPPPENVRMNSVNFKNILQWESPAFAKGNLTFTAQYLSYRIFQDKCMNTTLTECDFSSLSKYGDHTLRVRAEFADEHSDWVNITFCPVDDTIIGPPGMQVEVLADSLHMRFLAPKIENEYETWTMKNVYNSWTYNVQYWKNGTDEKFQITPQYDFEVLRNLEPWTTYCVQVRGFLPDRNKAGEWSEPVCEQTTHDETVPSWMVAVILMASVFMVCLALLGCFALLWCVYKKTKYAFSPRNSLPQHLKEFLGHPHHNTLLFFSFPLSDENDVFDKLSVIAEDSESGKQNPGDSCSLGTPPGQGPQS
UniProt Q5XKP0, sequence (Q5XKP0 whole entry, looked up): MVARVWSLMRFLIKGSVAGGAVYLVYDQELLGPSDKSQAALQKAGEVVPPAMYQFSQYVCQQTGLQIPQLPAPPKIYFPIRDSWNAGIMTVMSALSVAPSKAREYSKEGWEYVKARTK
UniProt Q7L2J0, sequence (Q7L2J0 whole entry, looked up): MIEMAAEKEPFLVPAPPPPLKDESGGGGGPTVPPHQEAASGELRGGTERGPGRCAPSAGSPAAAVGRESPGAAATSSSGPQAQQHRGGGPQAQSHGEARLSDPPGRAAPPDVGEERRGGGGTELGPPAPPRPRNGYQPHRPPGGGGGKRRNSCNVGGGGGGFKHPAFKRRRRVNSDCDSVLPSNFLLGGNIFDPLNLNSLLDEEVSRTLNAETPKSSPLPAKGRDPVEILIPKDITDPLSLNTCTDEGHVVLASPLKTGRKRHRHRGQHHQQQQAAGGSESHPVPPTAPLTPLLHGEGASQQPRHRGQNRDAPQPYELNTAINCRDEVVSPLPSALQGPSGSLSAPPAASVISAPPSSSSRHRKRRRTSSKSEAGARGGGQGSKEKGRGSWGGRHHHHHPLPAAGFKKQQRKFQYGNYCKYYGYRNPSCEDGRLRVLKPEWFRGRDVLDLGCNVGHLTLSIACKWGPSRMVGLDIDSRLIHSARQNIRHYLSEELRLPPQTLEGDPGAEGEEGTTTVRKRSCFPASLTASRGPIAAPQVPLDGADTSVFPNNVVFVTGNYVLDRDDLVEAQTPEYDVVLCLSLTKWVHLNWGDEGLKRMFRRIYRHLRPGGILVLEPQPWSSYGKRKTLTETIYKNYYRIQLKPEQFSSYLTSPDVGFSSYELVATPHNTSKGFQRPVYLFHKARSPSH
UniProt Q8NC54, sequence (Q8NC54 whole entry, looked up): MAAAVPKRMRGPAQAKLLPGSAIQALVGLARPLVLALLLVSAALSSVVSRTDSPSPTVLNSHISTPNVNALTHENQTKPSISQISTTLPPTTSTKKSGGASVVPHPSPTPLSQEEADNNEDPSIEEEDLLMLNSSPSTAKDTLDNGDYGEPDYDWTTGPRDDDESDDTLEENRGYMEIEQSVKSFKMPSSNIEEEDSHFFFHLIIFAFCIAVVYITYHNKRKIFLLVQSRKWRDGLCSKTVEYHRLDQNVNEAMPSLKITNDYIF
UniProt Q92551, sequence (Q92551 whole entry, looked up): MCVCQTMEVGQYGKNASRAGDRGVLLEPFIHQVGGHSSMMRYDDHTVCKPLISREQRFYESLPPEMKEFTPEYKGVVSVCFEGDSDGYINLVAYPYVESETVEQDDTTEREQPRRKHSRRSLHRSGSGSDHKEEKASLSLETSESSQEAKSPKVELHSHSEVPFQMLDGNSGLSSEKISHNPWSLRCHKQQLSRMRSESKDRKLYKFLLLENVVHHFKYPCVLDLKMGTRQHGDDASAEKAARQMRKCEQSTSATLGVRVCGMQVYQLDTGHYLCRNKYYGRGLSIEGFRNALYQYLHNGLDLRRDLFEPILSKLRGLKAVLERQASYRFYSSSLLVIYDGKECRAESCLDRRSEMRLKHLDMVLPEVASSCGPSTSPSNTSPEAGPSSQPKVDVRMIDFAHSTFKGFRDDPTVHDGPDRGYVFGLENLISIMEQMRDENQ

Compound in this test: c1cn2cc(-c3ccc4cn[nH]c4c3)nc(Nc3ccc(N4CCOCC4)cc3)c2n1 [entospletinib]
The experiment in a line: log2 fold change, soluble protein after heating vs DMSO (PISA); higher = thermal stabilisation; K562 cells, 10 uM, 30 min; active = over 0.2 and 3.5 SD of the protein, either way, in both replicates (recomputed). Put shortly:
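Aliquots of K562 cells (2×10^6 cells/mL) treated with 10 μM compound for 30 min were heated for 3 min over 48°C-58°C. After pooling and extraction in PBS with 0.5% NP-40 at 4°C, soluble protein from a 21,000xg, 90 min spin was quantified by TMTpro 16plex LC-MS/MS with channel sums equalised. Thermal stability is expressed against control samples, from duplicates, as a log2 fold change.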
On to KCNK5 (UniProt O95279), for which the log2 fold change is 0.171.

In the case of LONP2 (UniProt Q86WA8), the log2 fold change is -0.001.

MED25 isoform 3 (UniProt Q71SY5): the log2 fold change is -0.01.

Take KDM1A isoform 2 (UniProt O60341): the log2 fold change was -0.066.

As to LPIN1 isoform 7 (UniProt Q14693), the log2 fold change was -0.078.

On to KCT2 (UniProt Q8NC54), for which the log2 fold change is 0.022.

With IMMT isoform 2 (UniProt Q16891), the log2 fold change is -0.053.

For IP6K1 (UniProt Q92551), the log2 fold change was -0.029.

As for MCU (UniProt Q8NE86), the log2 fold change was 0.031.

LNPK (UniProt Q9C0E8): the log2 fold change is 0.01.

As to LAMP2 isoform 2 (UniProt P13473), the log2 fold change is 0.033.

For KEAP1 (UniProt Q14145), the log2 fold change was 0.101.

For MFF (UniProt Q9GZY8), the log2 fold change is -0.029.

Turning to LUC7L (UniProt Q9NQ29), the log2 fold change is 0.083.

With MED12 isoform 2 (UniProt Q93074), the log2 fold change is 0.177.

With LDLR (UniProt P01130), the log2 fold change was -0.008.

In the case of KSR1 (UniProt Q8IVT5), the log2 fold change was 0.038.

For the target LNPEP (UniProt Q9UIQ6), the log2 fold change was 0.013.

Turning to MEPCE (UniProt Q7L2J0), the log2 fold change is 0.154.

Turning to IL10RB (UniProt Q08334), the log2 fold change was 0.027.

Consider KLC2 (UniProt Q9H0B6), for which the log2 fold change is 0.011.

For ILF3 isoform 7 (UniProt Q12906), the log2 fold change was -0.034.

For the target LRBA, A0A494BZW2, the log2 fold change was -0.025.

In the case of KRAS isoform 2 (UniProt P01116), the log2 fold change was -0.053.

Take MICOS13 (UniProt Q5XKP0): the log2 fold change is 0.049.

Turning to MAP4 isoform 5 (UniProt P27816), the log2 fold change is -0.07.

As to KIF13A (UniProt Q9H1H9), the log2 fold change is 0.066.

As to LRRFIP1 (UniProt Q32MZ4), the log2 fold change is 0.004.

With MAP4 (UniProt E7EVA0), the log2 fold change was -0.007.

For the target LEMD3 (UniProt Q9Y2U8), the log2 fold change is -0.031.

Regarding MAP4K5 (UniProt Q9Y4K4), the log2 fold change was -0.065.

Take LIMD1 (UniProt Q9UGP4): the log2 fold change was -0.025.

On to MAPKAPK5 (UniProt Q8IW41), for which the log2 fold change is -0.03.
